Assay results from PubChem BioAssay (NCI).
The panel holds about 83,000 compounds, 20% with a hit somewhere; the sample as a whole holds those more often.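 96-well plates, one dose, 48 hours. Percent growth reported; active if below 10.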 Activity calls are given as the source filed them.

Legend:
Assay in all cases: NCI-60 one-dose screen, 48 h (100 = growth as untreated, 0 = no growth, -100 = all killed)
Conditions in all cases: 10 µM unless noted
[1] = tested on: NCI-H23 lung
[2] = tested on: NCI-H226 lung
[3] = tested on: NCI-H322M lung
[4] = tested on: HOP-62 NSCLC
[5] = tested on: NCI-H460 lung
[6] = tested on: HOP-92 NSCLC
[7] = tested on: NCI-H522 lung
[8] = tested on: A549/ATCC NSCLC
[9] = tested on: 786-0 renal
[10] = tested on: COLO 205 colon
[11] = tested on: DU-145 prostate
[12] = tested on: K-562 leukemia
[13] = tested on: MALME-3M melanoma
[14] = tested on: MDA-MB-231 breast
[15] = tested on: RXF 393 renal
[16] = tested on: SF-268 CNS
[17] = tested on: SF-295 CNS
[18] = tested on: SF-539 CNS
[19] = tested on: UACC-257 melanoma
[20] = tested on: M14 melanoma

Measured: growth

c1ccc(Sc2ncccn2)nc1
inactive: [1] 93% | [2] 92.2% | [3] 111% | [4] 100% | [5] 103% | [6] 89% | [7] 91.6% | [8] 103% | [9] 103% | [10] 116% | [11] 109% | [12] 90% | [13] 111% | [14] 109% | [15] 110% | [16] 104% | [17] 109% | [18] 96% | [19] 99.2% | [20] 99.2%

COC(=O)/C=C/c1cc(OC(C)=O)c2c(c1)C(C(=O)OC)C(c1ccc(OC(C)=O)c(OC(C)=O)c1)O2 (stereo not given)
inactive: [1] 21.3% | [2] 81.7% | [3] 55.4% | [4] 20% | [5] 13.8% | [6] 33.7% | [8] 37.4% | [9] 19.8% | [10] 38.9% | [11] 11.2% | [13] 66.3% | [14] 16.4% | [15] 28.7% | [16] 39.6% | [19] 45.4%
active: [7] -20.8% | [12] 6.86% | [17] 3.13% | [18] -6.94% | [20] -6.22%

CCCCCCCCCCCCCC1=NCC[N+]1(CCO)Cc1ccccc1 (stereo not given)
active: [1] -67% | [2] -30.2% | [3] -6.75% | [4] -82.6% | [5] -81.3% | [6] -73.1% | [7] -82.6% | [8] -68.8% | [9] -80.5% | [10] -75.5% | [11] -89.2% | [12] -50.9% | [13] -75.8% | [14] -79.9% | [15] -92.3% | [16] -69.9% | [17] -71.7% | [18] -93.8% | [19] -71.8% | [20] -79.4%

NC(N)=NC(N)=Nc1cc2ccccc2c2ccccc12
active: [6] -3.37% | [7] 7.5% | [10] -59% | [12] 5.89% | [13] -8.45% | [20] -33.4%
inactive: [1] 44.8% | [2] 54.3% | [3] 53.3% | [4] 38.3% | [5] 21.9% | [8] 41.1% | [9] 14.4% | [11] 56.3% | [14] 15.6% | [15] 36.3% | [16] 48% | [17] 53.3% | [18] 59.9% | [19] 74.4%

Oc1c(CCl)cc(Cl)cc1Cc1cc(Cl)cc(Cc2cc(Cl)cc(CCl)c2O)c1O
inactive: [2] 32.4% | [4] 57.2% | [5] 11.9% | [8] 46.5% | [9] 55.3% | [10] 68.3% | [11] 44% | [13] 27.9% | [14] 40.2% | [15] 45.4% | [16] 17.1% | [17] 62.7% | [18] 40.7% | [19] 36.1% | [20] 27.1%
active: [1] 5.68% | [3] 4.12% | [6] -18.3% | [7] -10.9% | [12] 7.26%

COC(=O)/C=C1\SC(=Nc2ccc(F)cc2)N(CCc2c[nH]c3ccccc23)C1=O
inactive: [1] 85.3% | [2] 91.2% | [3] 101% | [4] 104% | [5] 104% | [6] 106% | [7] 68.3% | [8] 79% | [9] 104% | [10] 126% | [11] 102% | [12] 88% | [13] 99.9% | [14] 96.9% | [15] 110% | [16] 104% | [17] 97.7% | [18] 109% | [19] 72.4% | [20] 102%

CC(C)NS(=O)(=O)c1cccc(-c2ccc3c(=O)n(CCCN)c4c(c3c2)C(=O)c2ccccc2-4)c1
inactive: [1] 93.4% | [2] 93.4% | [3] 115% | [4] 91.9% | [5] 102% | [6] 105% | [7] 85.3% | [8] 102% | [9] 98% | [10] 106% | [11] 107% | [12] 88.3% | [13] 118% | [14] 108% | [15] 109% | [16] 98.2% | [17] 104% | [18] 104% | [19] 110% | [20] 115%

COc1c(O)cc2oc3cc(O[C@@H]4OC(C)[C@@H](O)[C@H](O)C4O)c(CC=C(C)C)c(O)c3c(=O)c2c1CC=C(C)C (stereo not given in full)
inactive: [1] 89.4% | [2] 90.1% | [3] 107% | [4] 110% | [5] 90.5% | [6] 89.2% | [7] 68.5% | [8] 80% | [9] 101% | [10] 114% | [11] 103% | [12] 74.3% | [13] 103% | [14] 89.5% | [15] 103% | [16] 92.7% | [17] 93.3% | [18] 99% | [19] 104% | [20] 99.8%

COc1ccc(Nc2cc(NC(=O)CNc3cc(OC)c(Cl)c(OC)c3Cl)ncn2)cc1
inactive: [1] 90.2% | [2] 68.5% | [3] 88% | [4] 83.1% | [5] 89.3% | [6] 74.3% | [7] 65.5% | [8] 71.1% | [9] 88.1% | [10] 89.5% | [11] 98.8% | [12] 74.1% | [13] 106% | [14] 69.4% | [15] 86.7% | [16] 78.3% | [17] 76.4% | [18] 82% | [19] 88% | [20] 75.2%

CCCCn1c(=O)c(/C=C/C(=O)/C=C/c2ccc(O)c(OC)c2)cc2ccc(Cl)cc21
active: [2] -18.4% | [7] -4.4% | [9] -0.448% | [12] 6.69% | [14] -11.2% | [15] -15.4% | [20] 5.1%
inactive: [1] 27.7% | [3] 50.6% | [4] 59.6% | [5] 14.5% | [6] 77.3% | [8] 26.4% | [10] 29.7% | [11] 19.3% | [13] 30.2% | [16] 29.9% | [17] 30.2% | [18] 52.6% | [19] 32.1%

COC1=CC=CC2(OC)C3(O)CCCc4cccc(c43)N3C(=O)COC132 (stereo not given)
inactive: [1] 96.1% | [2] 103% | [3] 101% | [4] 102% | [5] 105% | [6] 89.9% | [7] 78.8% | [8] 90.8% | [9] 102% | [10] 107% | [11] 106% | [12] 92.5% | [13] 92.9% | [14] 98.5% | [15] 104% | [16] 98.4% | [17] 106% | [18] 98% | [19] 101% | [20] 99.1%

Cc1cc(C)nc(NS(=O)(=O)c2ccc(Nc3ccc4c5c(n(CCCN(C)C)c(=O)c4c3)-c3ccccc3C5=O)cc2)n1
inactive: [1] 83.9% | [2] 83.3% | [3] 109% | [4] 70.1% | [5] 28.9% | [6] 90.1% | [7] 73% | [8] 52.3% | [9] 80.5% | [10] 70.4% | [11] 69% | [12] 74.7% | [13] 102% | [14] 108% | [15] 115% | [16] 77.9% | [17] 83.3% | [18] 96.3% | [19] 108% | [20] 89.8%

CCCNc1nc(C)[nH]c(=O)c1S
active: [6] -2.9%
inactive: [1] 102% | [2] 122% | [3] 85.3% | [4] 119% | [5] 111% | [7] 91% | [8] 110% | [9] 110% | [10] 115% | [11] 91.3% | [12] 95% | [13] 112% | [14] 103% | [15] 118% | [16] 101% | [17] 119% | [18] 115% | [19] 108% | [20] 109%

CC(=O)OCC1SC(OC(C)=O)C(NC(=O)/C=C/CCl)C(OC(C)=O)C1OC(C)=O (stereo not given)
inactive: [1] 99.7% | [2] 103% | [3] 109% | [4] 117% | [5] 102% | [6] 105% | [8] 89.1% | [9] 124% | [10] 107% | [11] 104% | [12] 91.6% | [13] 99.6% | [14] 102% | [15] 108% | [16] 97.9% | [17] 111% | [18] 109% | [19] 83% | [20] 93.6%
active: [7] -9.03%

CCOC(=O)c1c(C)nc2c(c1N)/C(=C/c1cccs1)C(=O)N2Cc1ccccc1
inactive: [1] 74.5% | [2] 77.5% | [3] 91.9% | [4] 68.8% | [5] 67.1% | [6] 60.4% | [7] 58.3% | [8] 77.9% | [9] 52.1% | [10] 61.3% | [11] 62% | [12] 34.7% | [13] 85.1% | [14] 55.4% | [15] 40% | [16] 74.7% | [17] 88% | [18] 90.7% | [19] 74% | [20] 73.8%
